# In all, about 190,000 compounds went through this assay and about 1,300 (0.68%) were called active. This excerpt belongs to a sample that is enriched for actives. Values without a mark were called inactive. Cut-off read from the data, not from the text of the source: active = inhibition above about 50%; inactive = the rest.
# Target: Mannose-6-phosphate isomerase (Homo sapiens) (UniProt P34949)
# Assay: MPI inhibition at elevated mannose 6-phosphate – biochemical, fluorescence intensity, high mannose 6-phosphate, primary screen (AID 1220)
# Details: recombinant PMI enzyme, coupled fluorescence intensity; at 20 µM; stronger effect = higher value
# Sequence of Mannose-6-phosphate isomerase (Homo sapiens) (P34949 whole entry, looked up): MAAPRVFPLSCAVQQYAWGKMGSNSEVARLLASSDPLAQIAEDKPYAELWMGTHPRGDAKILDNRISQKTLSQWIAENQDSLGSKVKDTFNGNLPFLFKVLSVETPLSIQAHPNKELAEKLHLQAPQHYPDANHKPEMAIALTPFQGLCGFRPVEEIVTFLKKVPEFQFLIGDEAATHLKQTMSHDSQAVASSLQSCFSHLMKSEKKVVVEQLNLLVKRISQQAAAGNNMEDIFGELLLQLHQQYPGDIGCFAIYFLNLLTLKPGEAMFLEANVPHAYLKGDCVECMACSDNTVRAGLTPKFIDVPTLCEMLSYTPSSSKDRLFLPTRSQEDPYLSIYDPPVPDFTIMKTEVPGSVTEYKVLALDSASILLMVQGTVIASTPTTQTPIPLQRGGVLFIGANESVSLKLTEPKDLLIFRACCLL
row,SMILES,inhibition
1,COc1ccc(OC)c(N2C(=O)NC(=O)/C(=C/c3ccc([N+](=O)[O-])s3)C2=O)c1,56.6% (active)
2,CCN(CC)C(=O)N[C@H]1C[C@@H]2c3cccc4[nH]cc(c34)C[C@H]2N(C)C1,-0.8%
3,Cc1ccccc1NC1(C#N)CCCCC1,-0.6%
4,CNC(=O)Oc1ccc(-c2cn3cc(C)ccc3n2)cc1,4.6%
5,COc1ccc(C(=O)C2CCCN(C3CSCCSC3)C2)cc1OC (stereo unspecified),8.3%
6,CCN(CC)c1ccc(/C=C2\C(=O)NC(=O)N(CC3CCCO3)C2=O)cc1 (stereo unspecified),-4.6%
7,O=C1/C(=C/c2cc([N+](=O)[O-])ccc2Cl)N2CCC1CC2,-0.3%
8,COc1ccccc1NC1(C#N)CCCCC1,38.8%
9,COc1ccc(CCn2c(O)c(C=NCc3ccc4c(c3)OCO4)c(=O)[nH]c2=O)cc1OC,8.6%
10,N#Cc1cc2c(nc1SCC(=O)Nc1ccc(Cl)cc1)C1CCN2CC1,-2.2%
11,O=C(NC1(C(F)(F)F)Oc2ccccc2O1)N1CCC2(CC1)OCCO2,3.8%
12,COc1cc2c(cc1OC)-c1c(OC)c(OC)cc3c1C(C2)N(C)CC3 (stereo unspecified),39.3%
13,CCC(=O)N1CC(=O)Nc2ccc(Br)cc2C1c1ccccc1 (stereo unspecified),2.3%
14,O=C(NC[P+](=O)O)OCc1ccccc1,-7%
15,CCOC(=O)c1c(-n2c(C)cc(/C=C3\C(=O)NC(=O)N(C)C3=O)c2C)sc2c1CCCC2,12.7%
16,CC(C)CCN1CCN(Cc2c(F)cccc2Cl)CC1CCO (stereo unspecified),-1.1%
17,O=C1NC(=O)N(Cc2ccccc2)C(=O)/C1=C/N1CCCc2ccccc21,6%
18,CCN(CC)c1ccc([N+](=O)[O-])c2cccnc12,67.2% (active)
19,CCn1nc(/C=C/c2ccccc2)nc2c(=O)n(C)c(=O)nc1-2,46.6%
20,O=c1[nH]c(=S)n(Cc2ccc(F)cc2)c(O)c1C=NCC1CCCO1 (stereo unspecified),6.1%
21,O=c1[nH]c(=O)n(Cc2ccc(F)cc2)c(O)c1C=NCC1CCCO1 (stereo unspecified),-20.4%
22,OC1(c2cccnc2)CC2CCC(C1)N2Cc1nnnn1Cc1ccccc1 (stereo unspecified),-8.1%
23,Cc1nonc1OCCNc1ccc([N+](=O)[O-])c2cccnc12,33.9%

row,SMILES,inhibition
1,Cc1cccc(C)c1NC(=O)c1cccn(Cc2ccc3c(c2)OC(F)(F)O3)c1=O,9.6%
2,Cc1cc(=O)n(-c2ccccc2)n1-c1ccccc1,-4.7%
3,CNC(=O)Oc1cccc(-c2cn3cc(OC(=O)NC)ccc3n2)c1,54.4% (active)
4,CCC(=O)N1c2ccc(S(=O)(=O)CCC(=O)N3CCC4(CC3)OCCO4)cc2CC1C (stereo unspecified),-5.2%
5,COc1cc(/C=C2\C(=O)NC(=O)N(c3ccc(C)cc3)C2=O)cc(OC)c1O,67.6% (active)
6,COc1ccc(NC2(C#N)CCCCC2)cc1,52.7% (active)
7,O=[N+]([O-])c1ccc(NCc2ccccc2)c2nonc12,43.9%
8,O=C(NCCCN1CCOCC1)C(Cl)(Cl)Cl,-7.8%
9,COc1cc(/C=C2/C(=O)NC(=O)N(c3ccccc3)C2=O)ccc1O,1.2%
10,CCCCn1c(NC(=O)c2ccc(Br)o2)c(C(=O)OCC)c2nc3ccccc3nc21,56.4% (active)
11,NC(=O)c1ccc(N=Nc2c(O)[nH]c(=O)[nH]c2=O)cc1,2.6%
12,O=C1/C(=C\c2ccc3c(c2)OCO3)N2CCC1CC2,5.7%
13,O=C1CN=C(c2ccc(F)cc2)c2oc3ccccc3c2N1,-7.1%
14,CCC(CO)Nc1ccc([N+](=O)[O-])c2cccnc12 (stereo unspecified),38.6%
15,O=C(NC(=O)N1CCC2(CC1)OCCO2)c1ccc(Cl)cc1,11.1%
16,Cc1nonc1OCCNCCNc1ccc([N+](=O)[O-])c2cccnc12,39%
17,COc1ccc(OC)c(N2C(=O)NC(=O)/C(=C\c3ccc([N+](=O)[O-])s3)C2=O)c1,-46.8%
18,O=C1C=Cc2ccccc2C1=O,75.2% (active)
19,CC1CCN(S(=O)(=O)c2ccc(NN=C(C#N)C#N)cc2)CC1,-24.1%
20,COc1cc2c(cc1OC)-c1c(OC)c(OC)cc3c1[C@H](C2)N(C)CC3,-16.2%
21,COc1cc(/C=C2\C(=O)NC(=O)N(c3ccccc3)C2=O)cc(OC)c1O,13%
22,CCOC(=O)c1c(C)n(Cc2ccccc2)c2ccc(O)cc12,40.8%
23,CCc1cccc(C)c1NC(=S)N1CC2CC(C1)c1cccc(=O)n1C2 (stereo unspecified),-3.9%

row,SMILES,inhibition
1,CC(=O)OC1(c2ccccc2)CCN(C)C(C)C1C (stereo unspecified),-7.2%
2,O=c1[nH]c(=O)n(Cc2ccccc2Cl)c(O)c1C=Nc1ccc(F)cc1,13.7%
3,O=C1NC(=O)C2(Cc3ccccc3N3CCCC32)C(=O)N1 (stereo unspecified),-47.2%
4,Cc1cccc(NC(=O)N2CCCC2)c1,-7.3%
5,O=C(c1ccc2c(c1)OCO2)C1CCCN(CC2CCCCC2)C1 (stereo unspecified),12.9%
6,CC(C)Oc1cccc(C(=O)C2CCCN(Cc3ccon3)C2)c1 (stereo unspecified),4%
7,CCN(CC)S(=O)(=O)c1ccc(N=Cc2c(O)n(-c3ccccc3)c(=O)[nH]c2=O)cc1,-8.6%
8,CC(=O)c1c(O)n(C)c(=S)n(-c2ccccc2)c1=O,-1.3%
9,C=CCn1c(O)c(C(CC)=Nc2ccccc2NC(C)=O)c(=O)[nH]c1=O,0.5%
10,CCOC(=O)c1c(N)n(CCCOC(=O)c2ccco2)c2nc3ccccc3nc12,0.2%
11,CCOP(=O)(OCC)C(O)c1ccc(OC)c(OC)c1 (stereo unspecified),2.3%
12,O=[N+]([O-])c1ccc(NCCCN2CCOCC2)c2ncccc12,57.5% (active)
13,CC(C)(C)NC(=O)NC(=O)CN1CC=C(c2ccccc2)CC1,7.7%
14,CCn1nc(-c2ccccc2)nc2c(=O)n(C)c(=O)nc1-2,7.6%
15,COc1cc2c(cc1O)CC1c3c(cc(O)c(OC)c3-2)CCN1C (stereo unspecified),52.5% (active)
16,CN(C)C(=O)Oc1ccc(-c2nnco2)cc1,2.3%
17,CCN(CC)CC(O)c1ccc(C2CCCC2)cc1 (stereo unspecified),-5.5%
18,O=C(N=Nc1c(O)[nH]c(=O)[nH]c1=O)C1COc2cc3ccccc3cc2O1 (stereo unspecified),51.7% (active)
19,CCOC(=O)C(NC(C)=O)C(OC(C)=O)c1cccc(N(CCCl)CCCl)c1 (stereo unspecified),-101%
20,Cn1ncnc2c(=O)n(C)c(=O)nc1-2,61.6% (active)
21,O=C1C(=O)c2cccc3cccc1c23,44.3%
22,CN1C(=O)C(=Cc2ccccc2OCc2ccccc2Cl)C(=O)N(C)C1=O,-9.8%
23,O=C1/C(=C/c2ccc3c(c2)OCO3)N2CCC1CC2,-2.8%

row,SMILES,inhibition
1,Cc1sc2ncn(CC(=O)NCCCC(=O)N3CCC4(CC3)OCCO4)c(=O)c2c1C,-1.4%
2,CC(O)CNc1ccc([N+](=O)[O-])c2cccnc12 (stereo unspecified),52.2% (active)
3,CN1C[C@H](CNC(=O)OCc2ccccc2)C[C@@H]2c3cccc4c3c(cn4C)C[C@H]21,58.2% (active)
4,O=C1/C(=C\c2cc3c(cc2Br)OCO3)N2CCC1CC2,19.8%
5,CNC(=O)Oc1cccc(-c2cn3cc(Cl)ccc3n2)c1,3%
6,NCCNc1ccc([N+](=O)[O-])c2cccnc12,51.1% (active)
7,Cc1cc2c(C(C)C)c(O)c(O)c(C=O)c2c(O)c1-c1c(C)cc2c(C(C)C)c(O)c(O)c(C=O)c2c1O,51.4% (active)
8,O=C1/C(=C/c2cc3c(cc2Cl)OCO3)N2CCC1CC2,51% (active)
9,CCN(CC)C(=O)c1ccc(N2C(=O)C3CC=C(Cl)CC3C2=O)cc1 (stereo unspecified),-1.5%
10,CN1C(=O)C(=Cc2ccc(-c3cccc(Cl)c3)o2)C(=O)N(C)C1=O,-7.8%
11,COCCNC(=O)c1c(NC(=O)c2ccc(Br)o2)n(Cc2ccccc2)c2nc3ccccc3nc12,46.5%
12,O=c1[nH]c(O)c(N=Nc2ccc3c(c2)OCCO3)c(=O)[nH]1,2.6%
13,CC(=NCCN1CCCCC1)c1c(O)n(-c2ccc(Cl)cc2)c(=O)[nH]c1=O,2.8%
14,COc1ccc(-c2nc3ccccc3c(=O)n2-c2cccnc2)cc1,-2.9%
15,O=C(N/N=C/c1c(O)n(CCc2ccc(F)cc2)c(=O)[nH]c1=O)c1ccncc1,53% (active)
16,COc1ccc(CCn2c(O)c(/C=N/NC(=O)c3ccncc3)c(=O)[nH]c2=O)cc1OC,-12.8%
17,O=c1[nH]c(O)c(N=Nc2ccc([N+](=O)[O-])cc2)c(=O)[nH]1,-7.5%
18,CCOC(=O)c1c(NS(=O)(=O)c2ccccc2)n(CCCOC)c2nc3ccccc3nc12,44.9%
19,CC(=O)NC1CC2CCCC(C1)N2 (stereo unspecified),-5.2%
20,CCCCn1c(NS(=O)(=O)c2ccc(C)cc2)c(C(=O)OCC)c2nc3ccccc3nc21,52.3% (active)
21,O=C(N=Nc1c(O)[nH]c(=O)[nH]c1=O)C1COc2ccccc2O1 (stereo unspecified),56.6% (active)
22,CN1CCN(c2c(C#N)c(C(F)(F)F)nn2C)CC1,-13.8%
23,Cc1ccc(-c2nn(Cc3ccccc3)cc2C=O)cc1,3.6%

row,SMILES,inhibition
1,O=[N+]([O-])[N-][n+]1cnn(Cc2ccccc2)c1,-10.9%
2,O=C(CN1CC(c2ccccc2)CC1=O)Nc1cccc(F)c1 (stereo unspecified),3.7%
3,O=C(c1ccccc1)c1ccc(N=Nc2c(O)[nH]c(=O)[nH]c2=O)cc1,-8.7%
4,C(#CCN1CCOCC1)COC/C=C/c1ccccc1,-8.9%
5,O=C(Nc1ccc2c(c1)OCO2)c1cn(Cc2ccc(F)cc2)nn1,12.6%
6,Cc1cc(OCC(=O)Nc2c(C)n(C)n(-c3ccccc3)c2=O)c2c3c(c(=O)oc2c1)CCC3,10.1%
7,CCN(CCNc1ccc([N+](=O)[O-])c2cccnc12)S(=O)(=O)c1ccc(Cl)cc1,36.7%
8,CCOP(=O)(OCC)C(c1ccccc1)N(C)C=O (stereo unspecified),1.8%
9,O=C(NC1(C(F)(F)F)Oc2ccc(Cl)cc2O1)N1CCC2(CC1)OCCO2 (stereo unspecified),70.3% (active)
10,CCN(CCNc1ccc([N+](=O)[O-])c2cccnc12)S(=O)(=O)c1ccccc1,8.2%
11,CCCCn1c(NS(=O)(=O)c2ccccc2)c(C(=O)OCC)c2nc3ccccc3nc21,42.5%
12,O=C(N/N=C/c1c(O)n(CCc2ccccc2)c(=O)[nH]c1=O)c1ccncc1,-28.2%
13,O=[N+]([O-])c1ccc(NCCO)c2ncccc12,35.9%
14,COc1ccc(N2C(=O)NC(=O)/C(=C\c3ccc([N+](=O)[O-])s3)C2=O)cc1,-53.3%
15,CC(NC(=O)Oc1ccccc1)C(c1cccs1)N1CCOCC1 (stereo unspecified),3%
16,Nc1ccncc1Cl,-4.4%
17,Cc1cc(C=O)c(C)n1CC1CCCO1 (stereo unspecified),-8.4%
18,O=C1/C(=C\c2cc3c(cc2Cl)OCO3)N2CCC1CC2,57.2% (active)
19,O=C1C(=O)c2ccccc2-c2ccccc21,1.8%
